Reference: PubChem BioAssay (EPA / NIEHS)
Results filed as inconclusive are left out. The source made the active and inactive calls. Rule for the calls, unless noted: active = hit-call score of the fitted dose curve at least 0.9, where 1 is the maximum; inconclusive = response in the unintended direction; inactive = score below 0.9.

Legend:
[1] = biological target: Cellular tumor antigen p53 (Homo sapiens) (UniProt P04637); experiment: TOX21_p53_BLA_p2_ratio: Tox21 HCT-116 p53 Agonism Beta-lactamase Assay, Ratio, Phase 2 (AID 2283592)
Outline: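 In this cell-based reporter format, HCT116 cells were dosed with chemicals delivered from DMSO by 217-fold dilution and incubated 16 h at 37C. Emission at 460 and 530 nm after 2 h CCF4-AM loading provided the ratio, fitted upward versus DMSO.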

[2] = biological target: Cellular tumor antigen p53 (Homo sapiens) (UniProt P04637); experiment: TOX21_p53_BLA_p3_ratio: Tox21 HCT-116 p53 Agonism Beta-lactamase Assay, Ratio, Phase 3 (AID 2283596)
Outline: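 HCT116 p53-bla cells (4000/well) given compound in DMSO (217-fold dilution) after 5 h, incubated 16 h at 37C. CCF4-AM substrate 2 h at room temperature; 460/530 nm emission ratio, gain fitted against DMSO.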

[3] = biological target: Cellular tumor antigen p53 (Homo sapiens) (UniProt P04637); experiment: TOX21_p53_BLA_p5_ratio: Tox21 HCT-116 p53 Agonism Beta-lactamase Assay, Ratio, Phase 5 (AID 2283599)
Outline: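 HCT-116 cells carrying a p53-inducible beta-lactamase reporter were seeded at 4000 cells/well and dosed after 5 h with compound in DMSO (217-fold dilution). After 16 h at 37C, CCF4-AM substrate was added for 2 h, and the 460/530 nm emission ratio was scored as gain-of-signal versus DMSO.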

[4] = biological target: Cellular tumor antigen p53 (Homo sapiens) (UniProt P04637); experiment: TOX21_p53_BLA_p4_ratio: Tox21 HCT-116 p53 Agonism Beta-lactamase Assay, Ratio, Phase 4 (AID 2283601)
Outline: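 HCT116 cells carrying an inducible beta-lactamase reporter were plated at 4000 cells/well, rested 5 h, then exposed to compounds in DMSO (217-fold dilution) for 16 h at 37C. CCF4-AM substrate was loaded 2 h at room temperature; 460/530 nm emission ratio scored gain-of-signal versus DMSO.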

[5] = TOX21_p53_BLA_p5_viability: Viability Assessment in the Tox21 HCT-116 p53 Agonism Beta-lactamase Assay, Phase 5 (AID 2283600)
Outline: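 Compounds, pinned from DMSO at 217-fold dilution, were left on the cells for 16 h. The viability endpoint was ATP content measured by CellTiter-Glo luminescence, where falling signal reflects cytotoxicity.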

[6] = TOX21_p53_BLA_p3_viability: Viability Assessment in the Tox21 HCT-116 p53 Agonism Beta-lactamase Assay, Phase 3 (AID 2283593);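 note: cells exposed to compound for 16 h before reading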
Outline: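 HCT-116 cells (4000/well) rested 5 h at 37C, then got DMSO compounds by pin tool (217-fold dilution) for 16 h at 37C, 5% CO2. After the bla read, CellTiter-Glo was added and luminescence read at 30 min, room temperature.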

[7] = CCTE_Harrill_HTTr_Viability_MCF7: CCTE's 6-hour Cell Viability Assessment for the High-Throughput Transcriptomics (HTTr) Platform, in MCF-7 cells cultured in DMEM + 10% fetal bovine serum, Harrill Lab (AID 2284010; active = hit-call score of the fitted dose curve at least 0.9, where 1 is the maximum; inactive = score below 0.9)
Outline: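 Viability measured through PI dye exclusion by high-content imaging at 6 h post-dosing.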

[8] = CCTE_Harrill_HTTr_Apoptosis_MCF7: CCTE's 6-hour Apoptosis Assessment for the High-Throughput Transcriptomics (HTTr) Platform, in MCF-7 cells cultured in DMEM + 10% fetal bovine serum, Harrill Lab (AID 2284011; active = hit-call score of the fitted dose curve at least 0.9, where 1 is the maximum; inactive = score below 0.9)
Outline: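 Read-out: CellEvent Caspase 3/7 Green signal by high content imaging, gain-of-signal indicating apoptosis. MCF-7 cells, DMEM + 10% FBS, eight-point dilution series, 6 h exposure. Curves fitted bidirectionally relative to DMSO negative control.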

[9] = CCTE_Harrill_HTTr_CellCount_MCF7: CCTE's Cell Proliferation Assessment for the High-Throughput Transcriptomics (HTTr) Platform, Harrill Lab (AID 2284012);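 note: count of Hoechst-stained nuclei per well by high-content imaging in MCF-7 cells; cells exposed to compound for six hours; intended direction is loss of nuclei count meaning fewer cells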
Outline: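 Nuclei counting (Hoechst, high content imaging) in MCF-7 after a 6 h treatment at eight concentrations. Activity fitted bidirectionally, DMSO as negative control.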

[10] = TOX21_p53_BLA_p4_viability: Viability Assessment in the Tox21 HCT-116 p53 Agonism Beta-lactamase Assay, Phase 4 (AID 2283597);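 note: hits lower the luminescence signal meaning cytotoxicity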
Outline: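 We seeded HCT116 p53 reporter cells at 4000/well and waited 5 h. We then added compounds in DMSO at a 217-fold dilution and incubated for 16 h. Viability was read as CellTiter-Glo luminescence after 30 min at RT.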

[11] = biological target: Thyroid hormone receptor alpha (Rattus norvegicus) + Thyroid hormone receptor beta (Rattus norvegicus) (UniProt P18113+P63059); experiment: TOX21_TR_LUC_GH3_Antagonist_Followup: Tox21 GH3 Thyroid Hormone Receptor Antagonism Luciferase Follow-Up Assay (AID 2283942)
Outline: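 Rat pituitary GH3 cells with a TRα/TRβ-driven luciferase reporter, 5 h attachment, then 15 concentrations (92 uM to 5nM final) plus 1.0 nM T3 agonist, 24 h at 37C/5% CO2. ONE-Glo luminescence; signal change fitted against DMSO baseline.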

[12] = biological target: THRA (gene 7067) (UniProt P10827); experiment: TOX21_TRA_COA_Antagonist_Followup_ratio: Tox21 Thyroid Hormone Receptor alpha Antagonism through Coactivator Recruitment Follow-Up Assay, Ratio (AID 2283953)
Outline: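 This follow-up to the GH3 luciferase screen checks specificity in a cell-free format. It measures SRC-2 coactivator peptide binding to TRα LBD by TR-FRET and scores loss of ratio signal relative to DMSO.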

[13] = biological target: THRB (gene 7068) (UniProt P10828); experiment: TOX21_TRB_COA_Antagonist_Followup_ratio: Tox21 Thyroid Hormone Receptor beta Antagonism through Coactivator Recruitment Follow-Up Assay, Ratio (AID 2283967)
Outline: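 Cell-free TR-FRET coactivator recruitment with GST-tagged TRβ LBD (5.0 nM) and fluorescein-labeled SRC-2 peptide (200 nM) detected by terbium anti-GST antibody (2 nM). The 520:495 nm emission ratio was normalized to DMSO (0%) and T3 (100%).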

[14] = biological target: Retinoic acid receptor RXR-alpha (Homo sapiens) (UniProt P19793); experiment: TOX21_TR_RXR_BLA_Antagonist_Followup_ratio: Tox21 Thyroid Hormone Receptor beta Retinoid X Receptor alpha (RXRa) Antagonism Beta-lactamase (BLA) Follow-Up Assay, Ratio (AID 2283972)
Outline: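 Beta-lactamase reporter readout as cleaved/uncleaved substrate ratio (460:530 nm) after 2 h substrate loading at room temperature. GAL4-RXRa bla HEK293T cells were exposed 16 h at 37C to 11-point compound series; loss of signal scored against DMSO baseline.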

Measured: AC50

Sequence of Cellular tumor antigen p53 (Homo sapiens) (P04637 whole entry, looked up): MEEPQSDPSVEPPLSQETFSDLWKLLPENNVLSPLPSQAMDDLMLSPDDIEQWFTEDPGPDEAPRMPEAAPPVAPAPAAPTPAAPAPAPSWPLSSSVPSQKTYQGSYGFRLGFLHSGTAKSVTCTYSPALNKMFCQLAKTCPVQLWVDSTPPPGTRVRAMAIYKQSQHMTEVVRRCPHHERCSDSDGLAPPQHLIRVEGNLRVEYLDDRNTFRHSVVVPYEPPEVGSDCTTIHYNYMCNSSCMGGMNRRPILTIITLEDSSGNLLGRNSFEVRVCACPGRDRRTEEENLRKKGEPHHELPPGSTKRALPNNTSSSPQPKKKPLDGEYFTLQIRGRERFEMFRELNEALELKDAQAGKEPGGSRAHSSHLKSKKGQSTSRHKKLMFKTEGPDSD
Sequence of THRB (gene 7068) (P10828 whole entry, looked up, the tested form may be a part): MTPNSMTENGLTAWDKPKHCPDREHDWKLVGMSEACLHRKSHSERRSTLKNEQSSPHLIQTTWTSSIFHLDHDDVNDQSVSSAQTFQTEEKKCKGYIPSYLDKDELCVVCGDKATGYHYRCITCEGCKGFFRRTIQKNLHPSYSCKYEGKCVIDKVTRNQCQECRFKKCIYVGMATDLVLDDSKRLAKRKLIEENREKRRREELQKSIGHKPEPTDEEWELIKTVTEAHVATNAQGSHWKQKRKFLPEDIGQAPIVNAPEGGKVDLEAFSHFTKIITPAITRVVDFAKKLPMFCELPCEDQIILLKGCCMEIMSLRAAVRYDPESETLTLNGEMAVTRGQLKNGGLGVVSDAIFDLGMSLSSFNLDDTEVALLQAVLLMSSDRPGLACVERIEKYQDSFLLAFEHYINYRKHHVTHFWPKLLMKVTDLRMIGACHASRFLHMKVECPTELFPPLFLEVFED
Sequence of THRA (gene 7067) (P10827 whole entry, looked up, the tested form may be a part): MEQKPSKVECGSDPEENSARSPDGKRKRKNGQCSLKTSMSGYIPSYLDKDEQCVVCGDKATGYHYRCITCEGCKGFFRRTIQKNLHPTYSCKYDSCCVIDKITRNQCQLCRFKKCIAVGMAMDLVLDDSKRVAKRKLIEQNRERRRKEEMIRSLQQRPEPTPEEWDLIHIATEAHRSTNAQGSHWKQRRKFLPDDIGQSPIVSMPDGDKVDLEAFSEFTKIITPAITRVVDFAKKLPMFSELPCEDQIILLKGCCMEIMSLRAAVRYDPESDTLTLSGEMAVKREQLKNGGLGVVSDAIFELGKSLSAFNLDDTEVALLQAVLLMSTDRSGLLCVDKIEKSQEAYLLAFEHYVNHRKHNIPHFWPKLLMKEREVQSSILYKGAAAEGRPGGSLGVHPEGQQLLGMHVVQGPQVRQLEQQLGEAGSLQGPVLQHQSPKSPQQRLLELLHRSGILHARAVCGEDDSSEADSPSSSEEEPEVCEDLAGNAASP
Sequence of Retinoic acid receptor RXR-alpha (Homo sapiens) (P19793 whole entry, looked up, the tested form may be a part): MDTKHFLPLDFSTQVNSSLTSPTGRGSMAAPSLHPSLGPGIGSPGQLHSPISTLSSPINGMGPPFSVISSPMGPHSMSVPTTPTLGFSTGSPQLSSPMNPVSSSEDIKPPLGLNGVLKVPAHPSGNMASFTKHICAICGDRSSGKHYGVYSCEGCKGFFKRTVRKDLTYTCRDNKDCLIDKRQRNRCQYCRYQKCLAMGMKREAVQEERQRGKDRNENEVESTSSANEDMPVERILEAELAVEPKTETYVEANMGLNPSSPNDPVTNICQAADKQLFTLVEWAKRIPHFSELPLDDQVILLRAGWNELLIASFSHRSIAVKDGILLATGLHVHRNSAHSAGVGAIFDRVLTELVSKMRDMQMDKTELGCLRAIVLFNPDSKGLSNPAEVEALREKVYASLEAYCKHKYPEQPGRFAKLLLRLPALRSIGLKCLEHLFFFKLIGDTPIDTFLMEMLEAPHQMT

COC(=O)C(Br)CBr (stereo not given)
inactive: [1] | [3] | [4]
active: [2] 48 µM

CC[C@@H](CO)NC(=O)[C@@H]1C=C2c3cccc4c3c(cn4C)C[C@H]2N(C)C1
inactive: [1] | [2] | [3] | [4]

c1csc(C2(N3CCCCC3)CCCCC2)c1
inactive: [1] | [2] | [3] | [4]

CCS(=O)(=O)C(C)(C)S(=O)(=O)CC
inactive: [1] | [2] | [3] | [4]

CCCCC(CC)COC(=O)OOC(C)(C)C (stereo not given)
inactive: [1] | [2] | [3] | [4]

CCC1C(C)=NN=C(c2ccc(OC)c(OC)c2)c2cc(OC)c(OC)cc21 (stereo not given)
inactive: [1] | [3]

FC(Cl)(Cl)Cl
inactive: [1] | [5]

N#CC(Cl)(Cl)Cl
inactive: [6] | [2]

CCCCc1c(C)nc(NCC)nc1OS(=O)(=O)N(C)C
inactive: [1] | [3] | [7] | [8] | [9]

CN1C(=O)CC(=O)N(c2ccccc2)c2cc(Cl)ccc21
inactive: [1] | [10] | [5] | [4]

NCCCNCCCN
inactive: [1] | [10] | [3] | [5] | [4]

O=C1CN(O)C(c2ccccc2)=c2cc(Cl)ccc2=N1
inactive: [1] | [10] | [5] | [4]

C1CS1
inactive: [6] | [2] | [10] | [3]

C[C@@H](Cc1ccccc1)N(C)C
inactive: [1] | [10] | [3] | [5] | [4]

O=C1CC[C@@]2(O)[C@H]3Cc4ccc(O)c5c4[C@@]2(CCN3CC2CC2)[C@H]1O5
inactive: [1] | [2] | [4]

CNC(=O)Oc1c(C(C)(C)C)cc(C)cc1C(C)(C)C
inactive: [6]

Cc1nnc(-c2ccccc2)c(=O)n1N
inactive: [6] | [2]

COc1cc(CC(C)N)cc(OC)c1OC (stereo not given)
inactive: [1] | [10] | [3] | [4]

CNNC
inactive: [1] | [10] | [5]

CC(C)=CCOc1c2occc2cc2ccc(=O)oc12
inactive: [1] | [10] | [3] | [5] | [4]

COc1ccccc1N1CCNCC1
inactive: [1] | [3] | [5] | [4]

ClCC(Cl)(Cl)Cl
inactive: [1] | [3]

NNC(=O)c1cccnc1
inactive: [1] | [10] | [3] | [4]

N#CCCC#N
inactive: [1] | [10] | [3] | [5]

COc1cccc([C@@]2(O)CCCC[C@@H]2CN(C)C)c1
inactive: [1] | [2] | [4] | [7] | [8] | [9]

Cc1ccc(N)cc1C
inactive: [1] | [3] | [4]

CC(Cl)C(C)Cl (stereo not given)
inactive: [1] | [10] | [3]

NC(=O)CN1CC(O)CC1=O (stereo not given)
inactive: [1] | [5] | [4]

CNC(=O)OCC[N+](C)(C)C
inactive: [1] | [10] | [5] | [4]

COc1cc([C@@H]2c3cc4c(cc3[C@@H](O)[C@H]3COC(=O)[C@H]23)OCO4)cc(OC)c1O
active: [1] 35.5 µM
inactive: [2] | [4] | [11] | [12] | [13] | [14]

COP(=S)(OC)Oc1ccc(S(N)(=O)=O)cc1
inactive: [1] | [10] | [5] | [4]
